# Test results from PubChem BioAssay (Tox21).
# Results filed as inconclusive are left out. Where a call stands in place of a potency, no number is given. Active and inactive are the calls of the source. Calls follow the shape of the dose curve; as a rule, active = well fitted cell-killing curve with a large enough effect in the repeat runs; inconclusive = weak or mixed curves, or effect the other way; inactive = flat fitted curve, though single readings scatter.
# Assay: qHTS RealTime-Glo MT Cell Viability Assay in HEK293 cells - 0 hour (AID 1224880); also: top concentration of the series differs between compounds; nearly all actives have a fitted effect of over 45% in size
# Settings: RealTime-Glo luminescence; series mostly up to 76.8 µM
# How it was run: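 600 HEK293 cells per well, dispensed already mixed with RealTime-Glo MT reagents. Compound dosing came 5 h later. The same wells were read for luminescence at 0, 8, 16, 24, 32 and 40 h of exposure at 37 C.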
row,Structure (SMILES),Potency
1,CC1=C(/C=C/C(C)=C/C=C/C(C)=C/CO)C(C)(C)CCC1,inactive
2,NCc1cccc(CN)c1,inactive
3,CN(C)c1cccc(O)c1,inactive
4,OCC1CCCO1 (stereo not drawn),inactive
5,CCCCC(CC)C(=O)OCCOCCOCCOC(=O)C(CC)CCCC (stereo not drawn),inactive
6,O=S(=O)(O)CCS,inactive
7,Oc1ccc2ccccc2c1,inactive
8,Cc1ccc(C(=O)O)o1,inactive
9,ClC1=C(Cl)C(Cl)(Cl)C(Cl)=C1Cl,inactive
10,OC[C@@H](O)[C@H](O)[C@H](O)[C@@H](O)CO,inactive
11,CCOC(=O)/C=C\C(=O)OCC,inactive
12,CC1=CC[C@H]2C[C@@H]1C2(C)C,inactive
13,O=C(c1ccc(O)cc1)c1ccc(O)cc1O,inactive
14,CCc1ccccc1O,inactive
15,COCC(C)O (stereo not drawn),inactive
16,CC(C)NCC(O)COc1cccc2ccccc12 (stereo not drawn),inactive
17,CCCCCCOC(C)=O,inactive
18,CC(C)n1c(/C=C/[C@@H](O)C[C@@H](O)CC(=O)O)c(-c2ccc(F)cc2)c2ccccc21,inactive
19,c1ccc2ccccc2c1,inactive

row,Structure (SMILES),Potency
1,CC(C)(C)C1CCC(O)CC1 (stereo not drawn),inactive
2,O=S(=O)(O)c1cc(S(=O)(=O)O)c2c(N=Nc3ccccc3)c(O)ccc2c1,inactive
3,Cn1c([N+](=O)[O-])cnc1COC(N)=O,inactive
4,CCCCCCCCC,inactive
5,Cc1ccc(N)c(S(=O)(=O)O)c1,inactive
6,C=C(C)C(=O)OCCCCCC,inactive
7,Oc1c(Cl)cc(Cl)c(Cl)c1Cl,inactive
8,Cc1cc(O)c2c(c1)C(=O)c1cc(O)cc(O)c1C2=O,inactive
9,Nc1c(S(=O)(=O)O)cc(Br)c2c1C(=O)c1ccccc1C2=O,inactive
10,C=C(C)C(=O)OCC(CC)(COC(=O)C(=C)C)COC(=O)C(=C)C,inactive
11,Nc1cc(-c2ccncc2)c[nH]c1=O,inactive
12,CCCCC(CC)COC(=O)CCCCCCCC(=O)OCC(CC)CCCC (stereo not drawn),inactive
13,CN(C)c1ccc(C(=N)c2ccc(N(C)C)cc2)cc1,inactive
14,CCCCCCC(C)(C)S,inactive
15,CCOC(=O)C1OC1c1ccccc1 (stereo not drawn),inactive
16,Clc1ccc(Cl)c(Cl)c1Cl,inactive
17,CNC[C@H](O)[C@@H](O)[C@H](O)[C@H](O)CO,inactive
18,C=C(C)C(=O)OCCC[Si](OC)(OC)OC,inactive
19,CCCCC(CC)COC(=O)/C=C\C(=O)OCC(CC)CCCC (stereo not drawn),inactive
